Where a name gives a salt, the structure may show the parent alone.
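Further: active if sensitivity score above 5.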

The test system of the experiment is S. cerevisiae NKY1551 his4x/his4B, sporulating. As to the kind of experiment: HIS4 meiotic recombination assay sensitivity score (z-score vs DMSO controls); higher = stronger inhibition of sporulation/recombination, active = hit call of the paper. The method, then: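 NIH Clinical Collection compounds were added 1:100 from stock (about 100 µM final) to S. cerevisiae. Growth: average doubling time (AvgG) over 24 h of BY4741 (wild-type) or AD1-9 (drug-efflux-pump deficient) in rich media. HIS4: the his4x/his4B heteroallelic recombination reporter strain (SK1) was sporulated 5 h with compound at 30°C, then colony density was read on -his plates after 48 h. Sensitivity score = (compound − mean of 8 DMSO controls)/SD of DMSO controls. Hit cutoffs are >2 for growth and >5 for sporulation.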
As for `Nc1ccn([C@@H]2O[C@H](CO)[C@@H](O)[C@@H]2O)c(=O)n1` [Cytarabine] (stock concentration (mM, diluted 1:100): 10), the “HIS4 meiotic recombination assay sensitivity score” value is -0.49 (inactive).
Then `N#Cc1ccc(C(c2ccc(C#N)cc2)n2cncn2)cc1` [Letrozol] (stock concentration (mM, diluted 1:100): 10), with -0.01 (inactive); and `Nc1ccc2cn[nH]c2c1` [6-Aminoindazole] (stock concentration (mM, diluted 1:100): 10), with -0.24 (inactive).
Then `CCCCC1=NC2(CCCC2)C(=O)N1Cc1ccc(-c2ccccc2-c2nnn[nH]2)cc1` [Irbesartan] (stock concentration (mM, diluted 1:100): 10.1), with -0.26 (inactive); and `CCN1CC(CCN2CCOCC2)C(c2ccccc2)(c2ccccc2)C1=O` (stereo not given) [Doxapram hydrochloride] (stock concentration (mM, diluted 1:100): 10.4), with 1.8 (inactive).
As to `COc1cc(C(=O)NS(=O)(=O)c2ccccc2C)ccc1Cc1cn(C)c2ccc(NC(=O)OC3CCCC3)cc12` [Zafirlukast] (stock concentration (mM, diluted 1:100): 10), the “HIS4 meiotic recombination assay sensitivity score” value was 1 (inactive).
Then `Cc1ccsc1C(=CCCN1CCC[C@@H](C(=O)O)C1)c1sccc1C` [Tiagabine hydrochloride] (stock concentration (mM, diluted 1:100): 9.1), with 5.07 (active).
Then `Cc1nc2n(c(=O)c1CCN1CCC(c3noc4cc(F)ccc34)CC1)CCCC2` [Risperidone] (stock concentration (mM, diluted 1:100): 10), with 1.75 (inactive); and `C[C@]12CCC(=O)C=C1CC[C@@H]1[C@@H]2CC[C@@]2(C)[C@H]1CC[C@]2(O)C(=O)CO` [Cortodoxone] (stock concentration (mM, diluted 1:100): 10), with 0.86 (inactive); and `Cn1nnc2c(C(N)=O)ncn2c1=O` [Temozolomide] (stock concentration (mM, diluted 1:100): 10), with -0.54 (inactive).
Then `CC(COc1ccccc1Cc1ccccc1)N1CCCCC1` (stereo not given) [Benproperine phosphate] (stock concentration (mM, diluted 1:100): 10), with 7.79 (active); and `O=C(O)CCNC(=O)c1ccc(/N=N/c2ccc(O)c(C(=O)O)c2)cc1` [Balsalazide] (stock concentration (mM, diluted 1:100): 10), with -1.14 (inactive).
With `CC1=C(C(=O)O)N2C(=O)[C@@H](NC(=O)[C@H](N)c3ccccc3)[C@H]2SC1` [Cephalexin monohydrate] (stock concentration (mM, diluted 1:100): 10), the “HIS4 meiotic recombination assay sensitivity score” value is -1.5 (inactive).
Then `COc1ccccc1OCC(O)CN1CCN(CC(=O)Nc2c(C)cccc2C)CC1` (stereo not given) [Ranolazine dihydrochloride] (stock concentration (mM, diluted 1:100): 8.6), with -1.05 (inactive).
Take `CC1CNc2c(cccc2S(=O)(=O)N[C@@H](CCCNC(=N)N)C(=O)N2CC[C@@H](C)C[C@@H]2C(=O)O)C1` (stereo not given in full) [Argatroban] (stock concentration (mM, diluted 1:100): 10.1): the “HIS4 meiotic recombination assay sensitivity score” value was 0.32 (inactive).
Then `C[C@@H](c1ncncc1F)[C@](O)(Cn1cncn1)c1ccc(F)cc1F` [Voriconazole] (stock concentration (mM, diluted 1:100): 9.9), with 0.14 (inactive); and `CN(C)CCOc1ccc(/C(=C(/CCCl)c2ccccc2)c2ccccc2)cc1` [Toremifene citrate] (stock concentration (mM, diluted 1:100): 10), with 3.57 (inactive); and `O=[N+]([O-])c1cccc2cn[nH]c12` [7-Nitroindazole] (stock concentration (mM, diluted 1:100): 10), with -1.75 (inactive).
The value for `O=C1N[C@H](C(=O)O)CS1` [Procysteine] (stock concentration (mM, diluted 1:100): 10) was -0.93 (inactive); that for `CC(=O)[C@]1(O)Cc2c(O)c3c(c(O)c2[C@@H](O[C@H]2C[C@H](N)[C@H](O)[C@H](C)O2)C1)C(=O)c1ccccc1C3=O` [Idarubicin hydrochloride] (stock concentration (mM, diluted 1:100): 9.3) was -2.94 (inactive).
The value for `Clc1ccccc1C(c1ccccc1)(c1ccccc1)n1ccnc1` [Clotrimazole] (stock concentration (mM, diluted 1:100): 10) was -0.98 (inactive); that for `CC(C)C[C@H](NC(=O)[C@@H](O)[C@H](N)Cc1ccccc1)C(=O)O` [Bestatin] (stock concentration (mM, diluted 1:100): 10) was -1.06 (inactive).
As for `O=C1N(c2ccccc2)c2ccccc2C1(Cc1ccncc1)Cc1ccncc1` (stock concentration (mM, diluted 1:100): 10), the “HIS4 meiotic recombination assay sensitivity score” value is 0.8 (inactive).
Then `Oc1ccc(C2CNCCc3c2cc(O)c(O)c3Cl)cc1` (stereo not given) [Fenoldopam mesylate] (stock concentration (mM, diluted 1:100): 7.7), with -0.24 (inactive).
Then `CCOc1cc(N)c(Cl)cc1C(=O)NCC1CN(Cc2ccc(F)cc2)CCO1` (stereo not given) [Mosapride citrate] (stock concentration (mM, diluted 1:100): 6.9), with -0.43 (inactive); and `O=C1CC2(CCCC2)CC(=O)N1CCNCC1COc2ccccc2O1` (stereo not given) (stock concentration (mM, diluted 1:100): 10), with -0.57 (inactive).
Then `Cc1ccnc2c1NC(=O)c1cccnc1N2C1CC1` [Viramune] (stock concentration (mM, diluted 1:100): 10), with 0.21 (inactive); and `Cc1c(O)c(=O)ccn1C` [Deferiprone] (stock concentration (mM, diluted 1:100): 10), with -0.12 (inactive).
`CC[C@H]1OC(=O)[C@H](C)[C@@H](O[C@H]2C[C@@](C)(OC)[C@@H](O)[C@H](C)O2)[C@H](C)[C@@H](O[C@@H]2O[C@H](C)C[C@H](N(C)C)[C@H]2O)[C@](C)(OC)C[C@@H](C)C(=O)[C@H](C)[C@@H](O)[C@]1(C)O` [Clarithromycin] (stock concentration (mM, diluted 1:100): 10): the “HIS4 meiotic recombination assay sensitivity score” value is -1.54 (inactive).
Then `COc1cc(C(=O)NC2CCCNC2)cc(OC)c1OC` (stereo not given) [Troxipide] (stock concentration (mM, diluted 1:100): 10.1), with -0.27 (inactive); and `C[C@H]1[C@H](OC(=O)CCC(=O)O)O[C@@H]2O[C@@]3(C)CC[C@H]4[C@H](C)CC[C@@H]1[C@@]24OO3` [Artesunate] (stock concentration (mM, diluted 1:100): 10), with 0.08 (inactive).
The value for `CC[C@H](C)C(=O)O[C@H]1CCC=C2C=C[C@H](C)[C@H](CC[C@@H]3C[C@@H](O)CC(=O)O3)[C@H]21` [Mevastatin] (stock concentration (mM, diluted 1:100): 10) was 1.32 (inactive).
As to `Nc1ccn([C@H]2CC[C@@H](CO)O2)c(=O)n1` [Zalcitabine] (stock concentration (mM, diluted 1:100): 10), the “HIS4 meiotic recombination assay sensitivity score” value is -0.41 (inactive).
On to `CCC(=O)NS(=O)(=O)c1ccc(-c2c(-c3ccccc3)noc2C)cc1` [Parecoxib] (stock concentration (mM, diluted 1:100): 9.8), for which the “HIS4 meiotic recombination assay sensitivity score” value was 0.05 (inactive).
Take `CCN1CCCC1CNC(=O)c1cc(S(=O)(=O)CC)c(N)cc1OC` (stereo not given) [Amisulpride] (stock concentration (mM, diluted 1:100): 10): the “HIS4 meiotic recombination assay sensitivity score” value is -0.66 (inactive).
As to `NNCCc1ccccc1` [Phenelzine sulfate salt] (stock concentration (mM, diluted 1:100): 10), the “HIS4 meiotic recombination assay sensitivity score” value was -3.78 (inactive).
In the case of `Nc1nc(O)c2ncn(CCC(CO)CO)c2n1` [Penciclovir] (stock concentration (mM, diluted 1:100): 10), the “HIS4 meiotic recombination assay sensitivity score” value is -0.35 (inactive).
For `NC(=O)c1cccnc1` [Nicotinamide] (stock concentration (mM, diluted 1:100): 10), the “HIS4 meiotic recombination assay sensitivity score” value was 0.03 (inactive).
Regarding `CCOC(=O)N1CCC(=C2c3ccc(Cl)cc3CCc3cccnc32)CC1` [Loratadine] (stock concentration (mM, diluted 1:100): 10), the “HIS4 meiotic recombination assay sensitivity score” value was -1.19 (inactive).
Then `Oc1ccc(/C=C/c2cc(O)cc(O)c2)cc1` [Resveratrol] (stock concentration (mM, diluted 1:100): 10), with 1.16 (inactive).

The record behind these values is the supplement of paper PMC3414501.
